# Data reported in article PMC11062922 (Nature Chemical Biology, 2023).
# Experiments:
# MAPK3 = tested on: MAPK3; set-up: species or system human, MV4-11 + K-562 + COLO205 + SK-N-BE2 + OVCAR-8; conditions: read-out: apparent Kd; compound concentrations: 100 nM and 1000 nM (sheet 'Samples'), CATDS: 4.9102061744830498E-3; n = 1
# PKMYT1 = tested on: PKMYT1; set-up: species or system human, MV4-11 + K-562 + COLO205 + SK-N-BE2 + OVCAR-8; conditions: read-out: apparent Kd; compound concentrations: 100 nM and 1000 nM (sheet 'Samples'), CATDS: 4.7786675943352697E-3; n = 1
# SLC25A5 = tested on: SLC25A5; set-up: species or system human, MV4-11 + K-562 + COLO205 + SK-N-BE2 + OVCAR-8; conditions: read-out: apparent Kd; compound concentrations: 100 nM and 1000 nM (sheet 'Samples'), CATDS: 3.4931763386449499E-3; n = 1
# TAOK2 = tested on: TAOK2; set-up: species or system human, MV4-11 + K-562 + COLO205 + SK-N-BE2 + OVCAR-8; conditions: read-out: apparent Kd; compound concentrations: 100 nM and 1000 nM (sheet 'Samples'), CATDS: 4.3468745935786399E-3; n = 1
# TESK1 = tested on: TESK1; set-up: species or system human, MV4-11 + K-562 + COLO205 + SK-N-BE2 + OVCAR-8; conditions: read-out: apparent Kd; compound concentrations: 100 nM and 1000 nM (sheet 'Samples'), CATDS: 1.6628532352141699E-2; n = 1
# TUBB6 = tested on: TUBB6; set-up: species or system human, MV4-11 + K-562 + COLO205 + SK-N-BE2 + OVCAR-8; conditions: read-out: apparent Kd; compound concentrations: 100 nM and 1000 nM (sheet 'Samples'), CATDS: 3.8955620012379099E-3; n = 1
# PGK1 = tested on: PGK1; set-up: species or system human, MV4-11 + K-562 + COLO205 + SK-N-BE2 + OVCAR-8; conditions: read-out: apparent Kd; compound concentrations: 100 nM and 1000 nM (sheet 'Samples'), CATDS: 0.13034020177251299; n = 1
# PSMC4 = tested on: PSMC4; set-up: species or system human, MV4-11 + K-562 + COLO205 + SK-N-BE2 + OVCAR-8; conditions: read-out: apparent Kd; compound concentrations: 100 nM and 1000 nM (sheet 'Samples'), CATDS: 0.17422831247088; n = 1
# AMPK-alpha1 = tested on: AMPK-alpha1; set-up: species or system human, MV4-11 + K-562 + COLO205 + SK-N-BE2 + OVCAR-8; conditions: compound concentrations: 100 nM and 1000 nM (sheet 'Samples')
# AMPK-alpha2 = tested on: AMPK-alpha2; set-up: species or system human, MV4-11 + K-562 + COLO205 + SK-N-BE2 + OVCAR-8; conditions: compound concentrations: 100 nM and 1000 nM (sheet 'Samples')
# CIT = tested on: CIT; set-up: species or system human, MV4-11 + K-562 + COLO205 + SK-N-BE2 + OVCAR-8; conditions: compound concentrations: 100 nM and 1000 nM (sheet 'Samples')
# CLK1 = tested on: CLK1; set-up: species or system human, MV4-11 + K-562 + COLO205 + SK-N-BE2 + OVCAR-8; conditions: compound concentrations: 100 nM and 1000 nM (sheet 'Samples')
# CLK2 = tested on: CLK2; set-up: species or system human, MV4-11 + K-562 + COLO205 + SK-N-BE2 + OVCAR-8; conditions: compound concentrations: 100 nM and 1000 nM (sheet 'Samples')
# CSNK2A1 = tested on: CSNK2A1; set-up: species or system human, MV4-11 + K-562 + COLO205 + SK-N-BE2 + OVCAR-8; conditions: read-out: Kinobeads Data; compound concentrations: 100 nM and 1000 nM (sheet 'Samples'); n = 1
# CSNK2A2 = tested on: CSNK2A2; set-up: species or system human, MV4-11 + K-562 + COLO205 + SK-N-BE2 + OVCAR-8; conditions: read-out: Kinobeads Data; compound concentrations: 100 nM and 1000 nM (sheet 'Samples'); n = 1
# DDR1 = tested on: DDR1; set-up: species or system human, MV4-11 + K-562 + COLO205 + SK-N-BE2 + OVCAR-8; conditions: compound concentrations: 100 nM and 1000 nM (sheet 'Samples')
# DDR2 = tested on: DDR2; set-up: species or system human, MV4-11 + K-562 + COLO205 + SK-N-BE2 + OVCAR-8; conditions: compound concentrations: 100 nM and 1000 nM (sheet 'Samples')
# DYRK1A = tested on: DYRK1A; set-up: species or system human, MV4-11 + K-562 + COLO205 + SK-N-BE2 + OVCAR-8; conditions: compound concentrations: 100 nM and 1000 nM (sheet 'Samples')
# DYRK1B = tested on: DYRK1B; set-up: species or system human, MV4-11 + K-562 + COLO205 + SK-N-BE2 + OVCAR-8; conditions: compound concentrations: 100 nM and 1000 nM (sheet 'Samples')
# PKN3 = conditions: read-out: Average; hek293t cells; n = 4;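 also: NanoBRET target engagement in HEK293T cells transiently expressing full-length PKN3 with C-terminal NanoLuc, displacement of fluorescent tracer K5 (500 nM), BRET read after 2 h equilibration at 37 °C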
# 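For Kinobeads Data in this document: kinobeads ε competition pulldown from cell lysate, compound preincubated 45 min at 4 °C, bound kinases quantified by LC–MS/MS relative to DMSO control.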
structure (smiles),measurement,setting,value
Cn1ncc2c(N)ncnc21 [SKF-18267],potency estimated from few doses,MAPK3,844 nM
same,potency estimated from few doses,PKMYT1,892 nM
same,potency estimated from few doses,SLC25A5,1950 nM
same,potency estimated from few doses,TAOK2,1100 nM
same,potency estimated from few doses,TESK1,136 nM
same,potency estimated from few doses,TUBB6,1430 nM
COc1cccc2c(-c3ccncc3)c(-c3ccc(F)cc3)nn12 [GW468513X],potency estimated from few doses,PGK1,62.3 nM
O=C1NC(=O)/C(=C/c2ccc3ncccc3c2)S1 [RO4603632-000],potency estimated from few doses,PSMC4,1730 nM
COc1cc(Nc2ncc3c(C)nc(-c4cc5ccccc5[nH]4)n3n2)cc(OC)c1OC [GW869516X],Kinobeads Data,AMPK-alpha1,no target
same,Kinobeads Data,AMPK-alpha2,no target
same,Kinobeads Data,CIT,no target
same,Kinobeads Data,CLK1,no target
same,Kinobeads Data,CLK2,no target
same,potency estimated from few doses,CSNK2A1,78 nM
same,potency estimated from few doses,CSNK2A2,56 nM
same,Kinobeads Data,DDR1,no target
same,Kinobeads Data,DDR2,no target
same,Kinobeads Data,DYRK1A,no target
same,Kinobeads Data,DYRK1B,no target
CCOc1nccc2c1nc(-c1nonc1N)n2CC [SB-737198],IC50,PKN3,> 50000 nM
